The values below come from publication PMC7862700, “An all-to-all approach to the identification of sequence-specific readers for epigenetic DNA modifications on cytosine”.

Experiment in all cases: DAPPL (digital affinity profiling via proximity ligation, sequencing); 10 mM Tris-HCl pH 7.5, 50 mM NaCl, 1 mM DTT, 4% glycerol, room temperature, 30 min; GST-TFs on glutathione beads, 16-mer random dsDNA library, 0.1% formaldehyde crosslink after washing; high values mean tight binding
The target in one assay is T1, FLI1 (Homo sapiens, UniProt Q01543 1-452).
T1 sequence: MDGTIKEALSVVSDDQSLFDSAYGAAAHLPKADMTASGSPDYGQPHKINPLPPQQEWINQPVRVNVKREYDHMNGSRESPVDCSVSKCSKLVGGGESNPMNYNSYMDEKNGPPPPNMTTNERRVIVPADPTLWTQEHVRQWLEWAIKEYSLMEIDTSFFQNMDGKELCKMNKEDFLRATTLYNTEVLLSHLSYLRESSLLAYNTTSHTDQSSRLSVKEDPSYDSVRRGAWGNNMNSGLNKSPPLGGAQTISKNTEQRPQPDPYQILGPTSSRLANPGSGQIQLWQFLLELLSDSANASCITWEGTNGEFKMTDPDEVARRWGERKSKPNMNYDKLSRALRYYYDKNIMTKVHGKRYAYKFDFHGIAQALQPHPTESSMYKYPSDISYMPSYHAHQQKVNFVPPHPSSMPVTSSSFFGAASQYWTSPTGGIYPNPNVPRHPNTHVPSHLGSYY
As to conditions: protein: recombinant; tags: N-terminal GST; dsDNA, one strand shown. Summed up: (§1)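 Each value of binding signal is a hexamer's read frequency for a factor divided by the same hexamer's frequency in the tag-only sample. Barcoded, bead-captured GST fusions of human transcription factors made in yeast were pooled with that sample and incubated with 200 nmole of a random double-stranded 16-mer DNA library in Tris/NaCl/DTT/glycerol buffer at room temperature for 30 min. Washing, 0.1% formaldehyde crosslinking, proximity ligation, PCR and Illumina NextSeq500 sequencing followed.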

A further assay deals with T2, ELK1 (Homo sapiens, UniProt P19419 1-428).
T2 sequence: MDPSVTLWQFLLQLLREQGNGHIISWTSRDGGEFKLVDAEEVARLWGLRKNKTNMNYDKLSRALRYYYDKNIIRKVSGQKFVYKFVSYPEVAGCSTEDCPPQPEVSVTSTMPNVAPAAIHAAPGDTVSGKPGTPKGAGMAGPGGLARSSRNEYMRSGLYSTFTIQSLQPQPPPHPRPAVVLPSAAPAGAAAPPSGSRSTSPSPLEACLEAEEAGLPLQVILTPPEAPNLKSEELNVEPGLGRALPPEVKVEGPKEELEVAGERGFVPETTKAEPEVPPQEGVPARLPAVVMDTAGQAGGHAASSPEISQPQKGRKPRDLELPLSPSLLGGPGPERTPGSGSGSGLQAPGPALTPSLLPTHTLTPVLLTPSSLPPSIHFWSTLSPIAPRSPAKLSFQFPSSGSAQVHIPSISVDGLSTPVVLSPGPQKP
The settings on record: protein: recombinant; tags: N-terminal GST; dsDNA, one strand shown. A digest of the protocol: as §1

A further assay concerns the target T3, GABPA (Homo sapiens, UniProt Q06546 1-454).
T3 sequence: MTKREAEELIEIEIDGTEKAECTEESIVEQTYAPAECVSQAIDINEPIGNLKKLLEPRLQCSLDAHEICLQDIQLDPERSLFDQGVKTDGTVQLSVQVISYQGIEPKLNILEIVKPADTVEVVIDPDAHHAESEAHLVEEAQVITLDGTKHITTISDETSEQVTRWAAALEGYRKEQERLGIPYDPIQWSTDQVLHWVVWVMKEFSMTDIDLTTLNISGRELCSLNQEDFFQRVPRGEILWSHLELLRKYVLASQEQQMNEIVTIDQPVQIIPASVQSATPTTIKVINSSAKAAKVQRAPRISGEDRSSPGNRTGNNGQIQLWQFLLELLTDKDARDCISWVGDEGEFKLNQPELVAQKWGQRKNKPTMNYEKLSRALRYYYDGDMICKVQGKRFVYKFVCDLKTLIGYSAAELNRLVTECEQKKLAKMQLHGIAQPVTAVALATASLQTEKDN
The settings on record: protein: recombinant; tags: N-terminal GST; dsDNA, one strand shown. Summed up:
as §1

For a further assay, the target named is ELF1 (Homo sapiens, UniProt P32519 1-619). The settings on record: protein: recombinant; tags: N-terminal GST; dsDNA, one strand shown. Summed up: as §1
ELF1, sequence (P32519 whole entry): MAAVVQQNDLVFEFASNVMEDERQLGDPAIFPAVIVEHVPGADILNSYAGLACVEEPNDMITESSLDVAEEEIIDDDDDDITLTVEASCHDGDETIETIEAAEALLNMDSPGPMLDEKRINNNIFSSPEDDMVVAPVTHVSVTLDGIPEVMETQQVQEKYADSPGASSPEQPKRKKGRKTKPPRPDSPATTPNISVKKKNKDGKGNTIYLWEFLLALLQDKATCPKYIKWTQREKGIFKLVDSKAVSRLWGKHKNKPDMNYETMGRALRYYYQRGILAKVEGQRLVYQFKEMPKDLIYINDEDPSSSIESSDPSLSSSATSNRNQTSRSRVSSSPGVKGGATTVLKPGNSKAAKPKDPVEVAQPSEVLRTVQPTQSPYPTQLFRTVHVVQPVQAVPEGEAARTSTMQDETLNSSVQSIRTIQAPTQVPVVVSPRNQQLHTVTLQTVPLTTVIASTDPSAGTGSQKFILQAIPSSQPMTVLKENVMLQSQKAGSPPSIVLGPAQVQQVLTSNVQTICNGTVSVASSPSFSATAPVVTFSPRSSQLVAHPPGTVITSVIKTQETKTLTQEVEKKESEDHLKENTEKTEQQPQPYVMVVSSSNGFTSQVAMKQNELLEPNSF
Another assay addresses SPI1 (Homo sapiens, UniProt P17947 1-270). As to conditions: protein: recombinant; tags: N-terminal GST; dsDNA, one strand shown. A digest of the protocol:
as §1

For another assay, the target named is SPIB (Homo sapiens, UniProt Q01892 1-262). The settings on record: protein: recombinant; tags: N-terminal GST; dsDNA, one strand shown. A digest of the protocol:
as §1

For a further assay, the target named is T4, FEV (Homo sapiens, UniProt Q99581 1-238).
T4 sequence: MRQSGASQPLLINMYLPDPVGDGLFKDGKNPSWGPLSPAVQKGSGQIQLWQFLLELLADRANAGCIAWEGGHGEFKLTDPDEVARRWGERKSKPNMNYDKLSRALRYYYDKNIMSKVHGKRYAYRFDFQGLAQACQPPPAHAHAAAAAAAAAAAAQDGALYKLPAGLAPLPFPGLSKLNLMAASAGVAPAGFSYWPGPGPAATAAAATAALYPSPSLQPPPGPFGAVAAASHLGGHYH
As to conditions: protein: recombinant; tags: N-terminal GST; dsDNA, one strand shown. A digest of the protocol:
as §1

A further assay has as its target ETV5 (Homo sapiens, UniProt P41161 1-510). As to conditions: protein: recombinant; tags: N-terminal GST; dsDNA, one strand shown. Summed up: as §1
For another assay, the target named is HSF1 (Homo sapiens, UniProt Q00613 1-529). The settings on record: protein: recombinant; tags: N-terminal GST; chain copies: 3; dsDNA, one strand shown. Summed up: as §1
HSF1, sequence (Q00613 whole entry): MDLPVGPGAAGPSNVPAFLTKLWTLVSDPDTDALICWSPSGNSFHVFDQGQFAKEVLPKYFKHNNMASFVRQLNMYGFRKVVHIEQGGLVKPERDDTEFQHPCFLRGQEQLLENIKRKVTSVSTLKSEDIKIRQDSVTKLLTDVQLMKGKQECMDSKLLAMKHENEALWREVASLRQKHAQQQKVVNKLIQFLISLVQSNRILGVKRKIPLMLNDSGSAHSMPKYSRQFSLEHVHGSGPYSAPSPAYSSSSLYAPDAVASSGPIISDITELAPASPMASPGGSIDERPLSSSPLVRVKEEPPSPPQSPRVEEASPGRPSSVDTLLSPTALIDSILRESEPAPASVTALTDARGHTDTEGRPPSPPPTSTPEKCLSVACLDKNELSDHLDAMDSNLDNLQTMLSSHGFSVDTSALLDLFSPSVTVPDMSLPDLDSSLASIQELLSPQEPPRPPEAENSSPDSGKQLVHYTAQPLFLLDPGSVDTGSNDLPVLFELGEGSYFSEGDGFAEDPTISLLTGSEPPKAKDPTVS
The target in another assay is ELF4 (Homo sapiens, UniProt Q99607 1-663). The settings on record: protein: recombinant; tags: N-terminal GST; dsDNA, one strand shown. A digest of the protocol: as §1
ELF4, sequence (Q99607 whole entry): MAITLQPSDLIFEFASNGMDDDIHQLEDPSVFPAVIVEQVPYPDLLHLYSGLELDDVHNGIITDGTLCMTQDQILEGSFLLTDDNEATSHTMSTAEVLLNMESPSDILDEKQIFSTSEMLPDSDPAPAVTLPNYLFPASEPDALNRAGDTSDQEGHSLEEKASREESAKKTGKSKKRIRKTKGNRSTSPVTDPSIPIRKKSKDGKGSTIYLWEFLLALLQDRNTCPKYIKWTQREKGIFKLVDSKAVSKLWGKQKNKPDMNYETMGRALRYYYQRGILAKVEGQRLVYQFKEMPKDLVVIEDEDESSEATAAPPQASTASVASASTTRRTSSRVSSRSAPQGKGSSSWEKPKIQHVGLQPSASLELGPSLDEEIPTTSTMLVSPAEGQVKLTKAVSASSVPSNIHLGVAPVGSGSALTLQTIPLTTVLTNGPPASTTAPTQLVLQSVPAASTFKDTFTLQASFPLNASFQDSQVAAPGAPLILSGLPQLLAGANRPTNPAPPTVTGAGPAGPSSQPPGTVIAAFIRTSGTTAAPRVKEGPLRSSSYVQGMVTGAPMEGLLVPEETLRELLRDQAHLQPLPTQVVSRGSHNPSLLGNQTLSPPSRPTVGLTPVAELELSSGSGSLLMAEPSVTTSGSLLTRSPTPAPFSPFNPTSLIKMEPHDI
The target in a further assay is T5, ELK4 (Homo sapiens, UniProt P28324-2 1-405).
T5 sequence: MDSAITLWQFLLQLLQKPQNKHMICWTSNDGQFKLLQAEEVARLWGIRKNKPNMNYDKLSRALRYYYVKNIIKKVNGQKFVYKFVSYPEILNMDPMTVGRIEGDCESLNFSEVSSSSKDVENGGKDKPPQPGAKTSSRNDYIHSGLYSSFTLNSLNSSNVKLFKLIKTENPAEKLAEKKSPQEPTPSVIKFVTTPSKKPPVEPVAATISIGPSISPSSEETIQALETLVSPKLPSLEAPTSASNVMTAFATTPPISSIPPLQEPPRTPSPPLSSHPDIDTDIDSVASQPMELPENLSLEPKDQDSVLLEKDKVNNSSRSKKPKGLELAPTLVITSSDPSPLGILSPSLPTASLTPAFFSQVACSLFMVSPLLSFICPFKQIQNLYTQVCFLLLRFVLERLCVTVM
The settings on record: protein: recombinant; tags: N-terminal GST; dsDNA, one strand shown. Summed up:
as §1

The next assay addresses T6, ETV2 (Homo sapiens, UniProt O00321 1-342).
T6 sequence: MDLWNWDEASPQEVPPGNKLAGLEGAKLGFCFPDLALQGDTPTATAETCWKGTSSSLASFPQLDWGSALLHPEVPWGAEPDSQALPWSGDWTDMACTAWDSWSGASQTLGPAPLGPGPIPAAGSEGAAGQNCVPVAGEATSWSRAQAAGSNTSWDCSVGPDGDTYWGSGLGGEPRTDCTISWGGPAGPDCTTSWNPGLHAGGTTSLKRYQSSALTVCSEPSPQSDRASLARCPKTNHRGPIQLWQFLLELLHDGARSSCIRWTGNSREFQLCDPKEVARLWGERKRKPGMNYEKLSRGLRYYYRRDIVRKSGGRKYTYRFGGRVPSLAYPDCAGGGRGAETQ
The settings on record: protein: recombinant; tags: N-terminal GST; dsDNA, one strand shown. A digest of the protocol:
as §1

A further assay addresses T7, ELF3 (Homo sapiens, UniProt P78545 1-371).
T7 sequence: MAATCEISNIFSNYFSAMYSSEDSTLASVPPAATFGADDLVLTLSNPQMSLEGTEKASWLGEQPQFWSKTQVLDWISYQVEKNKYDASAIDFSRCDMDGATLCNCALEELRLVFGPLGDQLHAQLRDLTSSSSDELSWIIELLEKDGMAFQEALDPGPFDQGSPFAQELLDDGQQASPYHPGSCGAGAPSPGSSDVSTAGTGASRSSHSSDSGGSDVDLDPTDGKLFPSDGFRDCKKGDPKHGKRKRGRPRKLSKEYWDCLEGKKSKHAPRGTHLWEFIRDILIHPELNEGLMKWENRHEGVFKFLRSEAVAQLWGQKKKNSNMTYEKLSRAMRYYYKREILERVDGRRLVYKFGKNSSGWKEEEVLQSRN
The settings on record: protein: recombinant; tags: N-terminal GST; dsDNA, one strand shown. Summed up: as §1

The target of another assay is CRX (Homo sapiens, UniProt O43186 1-299). As to conditions: protein: recombinant; tags: N-terminal GST; dsDNA, one strand shown. Summed up:
as §1

The target in a further assay is ETV1 (Homo sapiens, UniProt P50549 1-477). As to conditions: protein: recombinant; tags: N-terminal GST; dsDNA, one strand shown. Summed up: as §1
ETV1, sequence (P50549 whole entry): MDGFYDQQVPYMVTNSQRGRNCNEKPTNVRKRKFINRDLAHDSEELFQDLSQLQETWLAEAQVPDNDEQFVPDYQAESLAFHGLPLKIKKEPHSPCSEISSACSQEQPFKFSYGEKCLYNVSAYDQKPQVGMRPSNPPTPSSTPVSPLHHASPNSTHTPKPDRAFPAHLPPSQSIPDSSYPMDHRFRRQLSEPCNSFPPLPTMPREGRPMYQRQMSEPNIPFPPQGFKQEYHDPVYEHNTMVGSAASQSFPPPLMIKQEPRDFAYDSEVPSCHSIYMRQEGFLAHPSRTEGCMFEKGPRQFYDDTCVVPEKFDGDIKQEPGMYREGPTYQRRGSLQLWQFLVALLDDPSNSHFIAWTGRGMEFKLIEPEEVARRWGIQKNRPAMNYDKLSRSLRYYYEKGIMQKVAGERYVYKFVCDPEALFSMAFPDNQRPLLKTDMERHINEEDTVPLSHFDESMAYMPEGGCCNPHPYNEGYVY

SPIB, sequence (Q01892 whole entry): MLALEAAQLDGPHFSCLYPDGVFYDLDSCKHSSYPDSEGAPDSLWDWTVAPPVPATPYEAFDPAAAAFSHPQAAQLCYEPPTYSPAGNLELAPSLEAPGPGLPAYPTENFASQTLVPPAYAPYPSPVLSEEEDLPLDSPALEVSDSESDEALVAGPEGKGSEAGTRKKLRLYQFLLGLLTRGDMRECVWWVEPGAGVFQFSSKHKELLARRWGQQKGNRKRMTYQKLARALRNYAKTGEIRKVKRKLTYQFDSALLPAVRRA
ETV5, sequence (P41161 whole entry): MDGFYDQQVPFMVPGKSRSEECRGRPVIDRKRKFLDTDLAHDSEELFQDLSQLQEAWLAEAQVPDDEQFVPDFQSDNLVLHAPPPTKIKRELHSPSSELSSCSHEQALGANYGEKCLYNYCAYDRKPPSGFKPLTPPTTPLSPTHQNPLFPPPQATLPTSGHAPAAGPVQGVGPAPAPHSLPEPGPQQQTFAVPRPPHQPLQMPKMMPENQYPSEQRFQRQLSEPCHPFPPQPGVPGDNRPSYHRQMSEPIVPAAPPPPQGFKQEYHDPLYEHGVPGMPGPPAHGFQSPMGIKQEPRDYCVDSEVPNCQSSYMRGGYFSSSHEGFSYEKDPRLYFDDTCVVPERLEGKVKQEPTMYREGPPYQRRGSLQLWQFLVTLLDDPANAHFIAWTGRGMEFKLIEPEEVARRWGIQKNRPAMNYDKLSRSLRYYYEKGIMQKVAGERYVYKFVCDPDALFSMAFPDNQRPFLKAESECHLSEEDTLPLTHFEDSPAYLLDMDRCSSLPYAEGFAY
CRX, sequence (O43186 whole entry): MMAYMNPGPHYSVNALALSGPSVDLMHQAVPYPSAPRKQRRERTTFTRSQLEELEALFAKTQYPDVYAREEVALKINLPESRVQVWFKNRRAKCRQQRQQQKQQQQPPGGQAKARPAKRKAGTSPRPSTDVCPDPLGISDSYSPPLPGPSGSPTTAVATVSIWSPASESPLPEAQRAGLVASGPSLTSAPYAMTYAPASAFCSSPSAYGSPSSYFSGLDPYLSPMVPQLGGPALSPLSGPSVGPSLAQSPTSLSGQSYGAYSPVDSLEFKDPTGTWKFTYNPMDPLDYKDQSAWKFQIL

AAGCCC: the binding signal is 1.04 fold enrichment (6-mer frequency, TF over GST control) with FLI1; 1.07 fold enrichment (6-mer frequency, TF over GST control) with ELK1; 1.11 fold enrichment (6-mer frequency, TF over GST control) with GABPA; 1.08 fold enrichment (6-mer frequency, TF over GST control) in the assay with ELF1; 1.04 fold enrichment (6-mer frequency, TF over GST control) in the assay with SPI1; 1.07 fold enrichment (6-mer frequency, TF over GST control) with SPIB. In addition, the binding signal with FEV was 1.06 fold enrichment (6-mer frequency, TF over GST control); with ETV5, 1.04 fold enrichment (6-mer frequency, TF over GST control); in the assay with HSF1, 1.22 fold enrichment (6-mer frequency, TF over GST control); with ELF4 it was 1.04 fold enrichment (6-mer frequency, TF over GST control); with ELK4 it was 1.06 fold enrichment (6-mer frequency, TF over GST control); with ETV2, 1.11 fold enrichment (6-mer frequency, TF over GST control). Also, the binding signal is 1.04 fold enrichment (6-mer frequency, TF over GST control) with ELF3; 1.54 fold enrichment (6-mer frequency, TF over GST control) in the assay with CRX; 1.06 fold enrichment (6-mer frequency, TF over GST control) in the assay with ETV1.
